From PubChem BioAssay (Tox21)
Activity calls are given as the source filed them. Unless noted, calls follow the shape of the dose curve; as a rule, active = well fitted curve in the direction sought with a large enough effect in the repeat runs; inconclusive = weak or mixed curves; inactive = no such curve, though single readings can be large; an effect the other way counts as inactive or inconclusive.

Assays:
[1] = qHTS assay to identify small molecule antagonists of the thyroid receptor (TR) signaling pathway (AID 743065); also: nearly all actives have a fitted effect of over 55% in size; also: potency is read from the fitted curve at half-maximal effect; as to activity, negative = inhibition: series mostly up to about 70 µM
In short: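 GH3.TRE-Luc rat pituitary cells (two TREs driving luciferase) were dosed with compound, then stimulated with 1 nM T3 (final) for 23.5 h at 37 C. ONE-Glo luminescence was the read-out, with CellTiter-Fluor fluorescence as the cytotoxicity counter-screen.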

[2] = system: thyroid hormone receptor (rat, GH3 cells); assay: qHTS assay to identify small molecule agonists of the thyroid receptor (TR) signaling pathway (AID 743066; calls by dose curve)
[3] = target: Estrogen receptor (Homo sapiens) (UniProt P03372); assay: qHTS assay to identify small molecule antagonists of the estrogen receptor alpha (ER-alpha) signaling pathway (AID 743069; active = well fitted curve in the direction sought with a large enough effect in the signal ratio in the repeat runs, not every such curve was filed as active; inconclusive = weak or mixed curves, or effect the other way; inactive = no such curve, though single readings can be large or run the other way; the % refers to the signal ratio; also: potency is read from the fitted curve at half-maximal effect)
In short: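 Beta-lactamase FRET fluorescence is read after 2 hr at room temperature with LiveBLAzer B/G substrate. Before that, ER-alpha-bla HEK293 cells sit 4 hr after plating, then receive compound plus 17beta-estradiol and incubate 18 hr at 37C.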

[4] = qHTS assay to identify small molecule antagonists of the estrogen receptor alpha (ER-alpha) signaling pathway - cell viability counter screen (AID 743074; calls by dose curve;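 also: HEK293 cells carrying ER-alpha-UAS-bla reporter stimulated with 17beta-estradiol; nearly all actives have a fitted effect of over 45% in size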)
[5] = target: Estrogen receptor (Homo sapiens) (UniProt P03372); assay: qHTS assay to identify small molecule agonists of the estrogen receptor alpha (ER-alpha) signaling pathway (AID 743075; calls by dose curve;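 also: HEK293 GripTite cells with ER-alpha and UAS-driven beta-lactamase reporter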)
[6] = target: Estrogen receptor (Homo sapiens) (UniProt P03372); assay: qHTS assay to identify small molecule agonists of the estrogen receptor alpha (ER-alpha) signaling pathway using the BG1 cell line (AID 743079); also: nearly all actives have a fitted effect of over 20% in size; also: potency is read from the fitted curve at half-maximal effect
[7] = qHTS assay to identify small molecule antagonists of the estrogen receptor alpha (ER-alpha) signaling pathway using the BG1 cell line (AID 743080; calls by dose curve;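 also: BG1 cells stimulated with 17beta-estradiol alongside compound; series mostly up to about 70 µM; nearly all actives have a fitted effect of over 25% in size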)
In short: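 Seeding, 24 h rest, compound transfer from DMSO, 17beta-estradiol addition, 21.5 h incubation, CellTiter-Fluor (30 min, 37 C), then ONE-Glo (30 min, room temperature): this sequence was run on BG1-Luc-4E2 reporter cells.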

Aromatase (Homo sapiens) = Aromatase (Homo sapiens) (UniProt P11511); assay: qHTS assay to identify aromatase inhibitors (AID 743083); also: series mostly up to about 70 µM; nearly all actives have a fitted effect of over 55% in size
[8] = qHTS assay to identify small molecule antagonists of the estrogen receptor alpha (ER-alpha) signaling pathway using the BG1 cell line - cell viability counter screen (AID 743081);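 also: compound given together with 17beta-estradiol as the ER stimulus; series mostly up to about 70 µM; nearly all actives have a fitted effect of over 45% in size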
[9] = qHTS assay to identify small molecule antagonists of the thyroid receptor (TR) signaling pathway - cell viability counter screen (AID 743064); also: nearly all actives have a fitted effect of over 50% in size
In short: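 CellTiter-Fluor readout, 30 min at 37 °C/5% CO2, following 23.5 h incubation of GH3.TRE-Luc cells with test compound and 1 nM T3 (final).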
% is scaled to controls: 0 for no effect and ±100 for the full control effect.

Chain of Estrogen receptor (Homo sapiens) (P03372 whole entry, looked up): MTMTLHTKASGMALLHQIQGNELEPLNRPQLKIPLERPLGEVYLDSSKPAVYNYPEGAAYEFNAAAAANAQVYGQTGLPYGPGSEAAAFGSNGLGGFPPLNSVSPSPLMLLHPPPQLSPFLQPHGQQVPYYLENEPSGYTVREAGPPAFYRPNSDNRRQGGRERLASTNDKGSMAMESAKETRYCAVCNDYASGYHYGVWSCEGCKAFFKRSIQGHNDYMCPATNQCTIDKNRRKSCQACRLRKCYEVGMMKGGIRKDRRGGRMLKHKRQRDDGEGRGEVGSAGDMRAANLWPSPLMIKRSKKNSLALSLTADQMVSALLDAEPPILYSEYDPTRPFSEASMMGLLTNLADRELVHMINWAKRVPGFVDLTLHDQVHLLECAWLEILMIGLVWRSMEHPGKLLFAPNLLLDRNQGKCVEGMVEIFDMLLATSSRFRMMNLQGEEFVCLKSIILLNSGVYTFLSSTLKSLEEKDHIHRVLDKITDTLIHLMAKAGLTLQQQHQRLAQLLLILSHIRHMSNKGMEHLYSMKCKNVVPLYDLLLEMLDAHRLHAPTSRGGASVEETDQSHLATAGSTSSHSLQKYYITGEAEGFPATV
Chain of Aromatase (Homo sapiens) (P11511 whole entry, looked up): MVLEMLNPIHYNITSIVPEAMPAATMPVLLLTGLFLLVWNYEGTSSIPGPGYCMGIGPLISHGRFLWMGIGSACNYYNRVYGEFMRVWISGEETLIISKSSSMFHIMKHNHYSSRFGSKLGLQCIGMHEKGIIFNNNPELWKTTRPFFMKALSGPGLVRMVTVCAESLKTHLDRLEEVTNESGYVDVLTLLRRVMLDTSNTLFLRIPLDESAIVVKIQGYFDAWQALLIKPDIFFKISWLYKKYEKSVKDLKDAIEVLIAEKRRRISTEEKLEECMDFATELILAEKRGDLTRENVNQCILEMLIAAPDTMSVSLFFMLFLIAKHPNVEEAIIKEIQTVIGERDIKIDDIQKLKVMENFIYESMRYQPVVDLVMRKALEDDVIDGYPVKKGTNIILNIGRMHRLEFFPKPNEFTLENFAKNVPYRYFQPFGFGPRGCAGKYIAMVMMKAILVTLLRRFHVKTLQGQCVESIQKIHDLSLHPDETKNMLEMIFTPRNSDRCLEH

CC(C)(C)NCC(O)c1cc(Cl)c(N)c(C(F)(F)F)c1 (configuration not stated)
inactive: Potency [1] | Potency [2] | Potency [3] | Potency [4] | Potency [5] | Potency [6] | Potency [7] | Potency (Aromatase (Homo sapiens))

CC(=O)NNc1ccccc1
active: Potency [1] 4.82 µM
inactive: Potency [2] | Potency [4] | Potency [8] | Potency (Aromatase (Homo sapiens))

O=S(=O)(Cl)Cl
inactive: Potency [9] | Potency [3] | Potency [4] | Potency [5] | Potency [6] | Potency [8] | Potency (Aromatase (Homo sapiens))

CCCCCCCCCCCCN=C(N)N
inactive: activity change, negative = cytotoxic [9] -13.9% [at 3.79 µM] | activation [2] -1.59% [at 3.63 µM] | activity change, negative = inhibition [7] -30.4% [at 3.79 µM] | activity change, negative = cytotoxicity [8] -12.7% [at 3.79 µM] | activity, negative = inhibition (Aromatase (Homo sapiens)) -1.41% [at 3.79 µM]

CC(Oc1cccc(Cl)c1)C(=O)O (configuration not stated)
inactive: Potency [2] | Potency [4] | Potency [8] | Potency (Aromatase (Homo sapiens))

c1ccc2c(c1)-c1cccc3cccc-2c13
inactive: Potency [9] | Potency [2] | Potency [4] | Potency [8] | Potency (Aromatase (Homo sapiens))

O=C(O)C(F)(F)C(F)(F)C(F)(F)C(F)(F)C(F)(F)C(F)(F)C(F)(F)C(F)(F)F
inactive: Potency [2] | Potency [4] | Potency [5] | Potency [6] | Potency [7] | Potency [8] | Potency (Aromatase (Homo sapiens))
active: Potency [3] 27.5 µM [inconclusive]

CCCN(CCC)C(=O)Cc1c(-c2ccc(Cl)cc2)nc2ccc(Cl)cn12
inactive: Potency [2] | Potency [4] | Potency [5] | Potency [6] | Potency [7] | Potency [8] | Potency (Aromatase (Homo sapiens))

C[N+]1(CCF)[C@@H]2CC[C@H]1CC(OC(=O)C(O)(c1ccccc1)c1ccccc1)C2 (some centres not stated)
inactive: Potency [1] | Potency [2] | Potency [7] | Potency [8] | Potency (Aromatase (Homo sapiens))
active: Potency [6] 15 µM

C=CCN1C[C@H](C)N([C@H](c2ccc(C(=O)N(CC)CC)cc2)c2cccc(OC)c2)C[C@H]1C
inactive: Potency [2] | Potency [3] | Potency [4] | Potency [5] | Potency [6] | Potency [7] | Potency [8] | Potency (Aromatase (Homo sapiens))

CC(Cc1ccccc1)NCc1ccccc1Cl (configuration not stated)
inactive: Potency [2] | Potency [3] | Potency [4] | Potency [5] | Potency [8] | Potency (Aromatase (Homo sapiens))
active: Potency [6] 26.6 µM

CCOC(=O)c1cncn1C(C)c1ccccc1 (configuration not stated)
inactive: Potency [1] | Potency [2] | Potency [3] | Potency [4] | Potency [5] | Potency [6] | Potency [7] | Potency [8] | Potency (Aromatase (Homo sapiens))

Cc1ncc(C[n+]2csc(CCO)c2C)c(N)n1
inactive: Potency [9] | Potency [2] | Potency [4] | Potency [8] | Potency (Aromatase (Homo sapiens))

CC(C)C1(C)N=C(c2ncccc2C(=O)O)NC1=O (configuration not stated)
inactive: Potency [1] | Potency [2] | Potency [3] | Potency [4] | Potency [5] | Potency [6] | Potency [7] | Potency [8] | Potency (Aromatase (Homo sapiens))

CCCCCCCCCCCCCCCl
inactive: Potency [1] | Potency [2] | Potency [3] | Potency [4] | Potency [5] | Potency [6] | Potency [7] | Potency [8] | Potency (Aromatase (Homo sapiens))
